Assay results taken from PubChem BioAssay (Tox21).
Records with an inconclusive call do not appear. A call without a number means that no potency is given here. Active and inactive are the calls of the source. Unless noted, calls follow the shape of the dose curve; as a rule, active = well fitted curve in the direction sought with a large enough effect in the repeat runs; inconclusive = weak or mixed curves; inactive = no such curve, though single readings can be large; an effect the other way counts as inactive or inconclusive.

Tests used:
[1] = qHTS assay to identify small molecule agonists of the vitamin D receptor (VDR) signaling pathway - cell viability counter screen (AID 743224); also: nearly all actives have a fitted effect of over 50% in size; also: potency is read from the fitted curve at half-maximal effect
How it was run: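 Counter screen run in the same wells as the VDR-bla reporter assay: CellTiter-Glo luminescence, 30 min at room temperature, after 16 h compound treatment at 37C of cells pre-plated for 4 h.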

[2] = qHTS assay to identify small molecule antagonists of the vitamin D receptor (VDR) signaling pathway - cell viability counter screen (AID 743225); also: nearly all actives have a fitted effect of over 50% in size
How it was run: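 Parallel cytotoxicity test: VDR-UAS-bla HEK 293T, 3 nM (final) 1-alpha,25-dihydroxyvitamin D3 with test compound, 16 h, 37C. Endpoint is CellTiter-Glo luminescence in the same wells.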

[3] = qHTS assay to identify small molecule agonists of the NFkB signaling pathway (AID 1159509; active = well fitted curve in the direction sought with a large enough effect in the signal ratio in the repeat runs, not every such curve was filed as active; the % refers to the signal ratio; also: series mostly up to about 61 µM)
How it was run: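 Beta-lactamase reporter assay run in quantitative high-throughput format on an NF-kB-responsive ME-180 line, with 5 hr compound treatment and a FRET-based blue/green fluorescence readout.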

[4] = qHTS assay to identify small molecule agonists of the NFkB signaling pathway - cell viability counter screen (AID 1159515; calls by dose curve; also: series mostly up to about 61 µM; nearly all actives have a fitted effect of over 55% in size)
How it was run: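 Read by CellTiter-Glo luminescence (30 min, room temperature) in the wells also used for the beta-lactamase FRET read. ME-180 NFkB-bla cells at 2,000 per well were plated overnight, then exposed to compound for 5 hr at 37 C.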

[5] = qHTS assay to identify small molecule agonists of the endoplasmic reticulum stress response signaling pathway (AID 1159516; active = well fitted activation curve with a large enough effect in the signal ratio in the repeat runs, not every such curve was filed as active; the % refers to the signal ratio)
How it was run: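 Ratiometric FRET readout (405 nm excitation; 460 and 530 nm emission) of a beta-lactamase gene driven by the ER stress response element, after 2 hr substrate loading. HeLa ESRE-bla cells were seeded overnight and treated with compounds for only 5 hr at 37 C.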

[6] = qHTS assay to identify small molecule agonists of the endoplasmic reticulum stress response signaling pathway - cell viability counter screen (AID 1159517; calls by dose curve; also: series mostly up to about 61 µM; nearly all actives have a fitted effect of over 50% in size)
How it was run: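 Steps: seed 1,500 ESRE-bla HeLa cells per well; incubate overnight at 37 C, 5% CO2; add compounds in DMSO for 5 hr; run FRET substrate 2 hr RT; add CellTiter-Glo, wait 30 min, read luminescence.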

[7] = qHTS assay to identify small molecule antagonists of the retinoid-related orphan receptor gamma (ROR-gamma) signaling pathway - cell viability counter screen (AID 1159520); also: nearly all actives have a fitted effect of over 50% in size; also: potency is read from the fitted curve at half-maximal effect
How it was run: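 Tet-on ROR gamma CHO cells were given compounds for 2 hr, then doxycycline hyclate at 1 uM final, and incubated 16 hr at 37 C. Viability was measured as ATP content by CellTiter-Glo luminescence.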

[8] = target: Nuclear receptor ROR-gamma (Homo sapiens) (UniProt P51449); assay: qHTS assay to identify small molecule antagonists of the retinoid-related orphan receptor gamma (ROR-gamma) signaling pathway (AID 1159521; also: nearly all actives have a fitted effect of over 50% in size; also: potency is read from the fitted curve at half-maximal effect)
How it was run: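 Decreased RORE-driven luciferase luminescence indicates antagonism. Tet-on RORγ CHO cells received compound, then 1 uM final doxycycline 2 h later; signal read after 16 h incubation.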

[9] = qHTS assay to identify small molecule agonists of the AP-1 signaling pathway - cell viability counter screen (AID 1159525; calls by dose curve; also: nearly all actives have a fitted effect of over 55% in size; also: potency is read from the fitted curve at half-maximal effect)
How it was run: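 Same-well cytotoxicity counter screen of the Tox21 10K library in ME-180 cells. The readout is ATP-dependent luminescence after 5 h compound treatment. Data are normalised to DMSO and tetra n-octyl ammonium bromide controls.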

[10] = qHTS assay to identify small molecule antagonists of the retinoid acid receptor (RAR) signaling pathway - cell viability counter screen (AID 1159551); also: nearly all actives have a fitted effect of over 35% in size
How it was run: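 Cytotoxicity counter screen: ATP content quantified by CellTiter-Glo luminescence in C3RL4 cells treated 6 hr at 37 C with compound and retinol (1 uM final). Cells plated at 1,000/well and cultured overnight before dosing.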

[11] = qHTS assay to identify small molecule antagonists of the retinoic acid receptor (RAR) signaling pathway (AID 1159552; also: nearly all actives have a fitted effect of over 50% in size; also: potency is read from the fitted curve at half-maximal effect)
How it was run: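 C3RL4 RARE-luc cells, overnight plating; retinol 1 uM final added right after compound; 6 hr 37 C; luciferase read at 30 min RT.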

[12] = qHTS assay to identify small molecule agonists of the retinoic acid receptor (RAR) signaling pathway (AID 1159553); also: potency is read from the fitted curve at half-maximal effect
How it was run: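 Luminescence was measured 30 min after luciferase reagent addition at room temperature. Before that, C3RL4 reporter cells (1,000 per well, plated overnight) were treated with compound for 6 hr at 37 C and 5% CO2.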

[13] = target: Retinoic acid receptor RXR-alpha (Homo sapiens) (UniProt P19793); assay: qHTS assay to identify small molecule agonists of the RXR signaling pathway (AID 1159527; calls by dose curve; also: nearly all actives have a fitted effect of over 35% in size; also: potency is read from the fitted curve at half-maximal effect)
How it was run: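 16 hr incubation of compound-treated RXR-alpha-UAS-bla HEK 293T cells (2% charcoal-stripped FBS, 37 C) preceded a 2 hr room-temperature LiveBLAzer FRET substrate step and blue/green fluorescence measurement.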

[14] = qHTS assay to identify small molecule agonists of the RXR signaling pathway - cell viability counter screen (AID 1159529); also: nearly all actives have a fitted effect of over 50% in size; also: potency is read from the fitted curve at half-maximal effect
How it was run: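 In this parallel viability measure, GeneBLAzer RXR-alpha HEK 293T cells (2% charcoal-stripped FBS) were given a 5 hr preincubation, treated with compounds 16 hr at 37 C, and read by CellTiter-Glo luminescence.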

[15] = qHTS assay to identify small molecule agonists of the AP-1 signaling pathway (AID 1159526; calls by dose curve)

Sequence of Retinoic acid receptor RXR-alpha (Homo sapiens) (P19793 whole entry, looked up): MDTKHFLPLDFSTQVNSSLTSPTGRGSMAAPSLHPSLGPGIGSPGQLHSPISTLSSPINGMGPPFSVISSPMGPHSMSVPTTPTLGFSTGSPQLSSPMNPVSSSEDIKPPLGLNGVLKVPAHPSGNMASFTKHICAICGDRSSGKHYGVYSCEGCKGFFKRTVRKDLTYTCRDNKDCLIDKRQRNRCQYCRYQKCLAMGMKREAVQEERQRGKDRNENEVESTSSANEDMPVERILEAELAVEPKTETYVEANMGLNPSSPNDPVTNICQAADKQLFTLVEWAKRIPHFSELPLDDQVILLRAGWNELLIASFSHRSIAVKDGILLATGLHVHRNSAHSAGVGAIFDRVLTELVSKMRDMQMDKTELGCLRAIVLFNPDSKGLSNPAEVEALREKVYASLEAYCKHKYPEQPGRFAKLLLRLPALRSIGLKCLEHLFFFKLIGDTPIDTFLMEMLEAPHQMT

SMILES | Potency [1] | outcome [2] | outcome [3] | outcome [4] | outcome [5] | Potency [6] | Potency [7] | Potency [8] | Potency [9] | Potency [10] | Potency [11] | Potency [12] | Potency [13] | Potency [14] | outcome [15]
CCOP(=S)(OCC)SCSP(=S)(OCC)OCC | inactive | inactive | inactive | inactive | inactive | inactive | inactive | inactive | inactive | inactive | inactive | – | – | – | –
c1cc[c]([Hg][c]2ccccc2)cc1 | 49 µM (active) | inactive | inactive | inactive | inactive | inactive | 27.3 µM (active) | 19.3 µM (active) | inactive | – | inactive | 8.63 µM (active) | – | – | –
CC(C(O)c1ccccc1)N(C)C/C=C/c1ccccc1 (stereo unspecified) | inactive | – | inactive | inactive | inactive | inactive | inactive | inactive | inactive | – | inactive | inactive | – | – | –
CN(N=O)C(N)=O | inactive | inactive | inactive | inactive | inactive | inactive | inactive | inactive | inactive | inactive | inactive | – | inactive | inactive | –
CC(C)NCC(O)c1ccc(N)c(C#N)c1 (stereo unspecified) | inactive | inactive | inactive | inactive | inactive | inactive | inactive | inactive | – | inactive | – | – | inactive | inactive | inactive
CNC(=O)Oc1cccc(C(C)C)c1 | inactive | inactive | inactive | inactive | inactive | inactive | inactive | inactive | inactive | – | – | – | – | – | inactive
CCC(C)n1c(=O)[nH]c(C)c(Br)c1=O (stereo unspecified) | inactive | inactive | inactive | inactive | inactive | inactive | inactive | inactive | – | inactive | – | – | inactive | inactive | inactive
O=C(O)C(Br)CBr (stereo unspecified) | inactive | inactive | inactive | inactive | inactive | inactive | inactive | inactive | inactive | inactive | – | – | 9.94 µM (active) | inactive | –
CCOP(=S)(Oc1cnc(C(C)(C)C)nc1)OC(C)C (stereo unspecified) | – | – | inactive | inactive | inactive | inactive | inactive | inactive | inactive | inactive | – | inactive | inactive | – | –
COP(N)(=S)Oc1ccccc1C(=O)OC(C)C (stereo unspecified) | inactive | inactive | inactive | inactive | inactive | inactive | inactive | inactive | – | inactive | – | – | inactive | inactive | inactive
O=C(O)c1ccc2[nH]cc(CCCCN3CC=C(c4ccccc4)CC3)c2c1 | inactive | inactive | inactive | inactive | inactive | inactive | inactive | inactive | – | inactive | – | – | inactive | inactive | inactive
[Cl][Sn]([Cl])([Cl])[Cl] | inactive | inactive | inactive | inactive | inactive | inactive | inactive | inactive | inactive | inactive | – | – | – | – | inactive
CC1COC2(c3ccccc3Cl)c3cc(Cl)ccc3NC(=O)CN12 (stereo unspecified) | inactive | inactive | inactive | inactive | inactive | inactive | inactive | inactive | inactive | – | 29.8 µM (active) | inactive | inactive | – | –
CCN(CC)c1nc(C)cc(OP(=S)(OC)OC)n1 | inactive | inactive | inactive | inactive | inactive | inactive | inactive | inactive | inactive | inactive | inactive | inactive | inactive | inactive | –
C=CCC1=C(C)[C@@H](OC(=O)[C@@H]2[C@@H](C=C(C)C)C2(C)C)CC1=O | 38.9 µM (active) | – | inactive | inactive | inactive | inactive | 54.5 µM (active) | 27.3 µM (active) | 49 µM (active) | – | 27.3 µM (active) | inactive | – | 21.9 µM (active) | –
CC(C(=O)c1ccccc1)N(C)C (stereo unspecified) | inactive | – | inactive | inactive | inactive | inactive | inactive | inactive | – | inactive | – | – | inactive | inactive | inactive
CC1CN1P(=O)(N1CC1C)N1CC1C (stereo unspecified) | inactive | inactive | inactive | inactive | inactive | inactive | inactive | inactive | inactive | inactive | – | – | – | inactive | –
BrCCCCCCBr | inactive | inactive | inactive | inactive | inactive | inactive | inactive | inactive | inactive | inactive | inactive | inactive | – | inactive | –
Cc1cccc(C#N)c1 | inactive | inactive | inactive | inactive | inactive | inactive | inactive | inactive | – | inactive | – | – | inactive | inactive | inactive
O=C1CN2CCOC2(c2ccccc2Cl)c2cc(Cl)ccc2N1 (stereo unspecified) | inactive | inactive | inactive | inactive | inactive | inactive | inactive | inactive | inactive | – | – | inactive | inactive | inactive | –
Nc1cc(Cl)ccc1O | inactive | inactive | inactive | inactive | inactive | inactive | inactive | inactive | inactive | inactive | – | – | – | – | –
Nc1n[nH]c(N)n1 | inactive | inactive | inactive | inactive | inactive | inactive | inactive | 15.6 µM (active) | inactive | inactive | – | inactive | – | – | –
CCCCc1ccc(O)cc1 | inactive | – | inactive | inactive | inactive | inactive | inactive | inactive | inactive | inactive | inactive | inactive | inactive | inactive | –
